In PubChem BioAssay AID1508600 (Functional Genomics Laboratory (NCATS/FGL), 2020):
The campaign covered roughly 53,000 sequences. About 3,700 (7%) were called active.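 The calls were made as follows: active = gene knockdowns whose robust z-score for IL-1 alpha signal is at least 2 or at most -2, so actives lie on both sides; inactive = the rest.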 The sample as a whole holds a higher share of actives than the screen did.

Test: Components of the Cytosolic LPS Sensing Pathway: Gene Identification via Genome-wide siRNA Screen;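 also: robust z of the log signal after scaling to non-targeting control siRNA wells of the plate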
Details: RAW264.7 macrophages, IL-1a HTRF, actives lie on both sides, screened at 100 nM (by protocol), cells primed 5 h with Pam3CSK4 first
How it was run: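 Mouse macrophage line RAW264.7 is transfected with siRNA (100 nM final), grown 48h, primed with TLR ligand Pam3CSK4 5 h and given intracellular LipidA 24 h. IL-1a in supernatant is read by HTRF and viability by luminescence.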
In the case of GCCUUGUUUAUAUGCCCAATT against Olfr592, the z-score is reported as 0.0232 (inactive).
With GGAAAUGGUCCCUCUGUGUTT against Tspoap1 the z-score was -2.99 (active).
In the case of GGACAAGACCAGCAAAUACTT against Six6, the z-score is reported as -1.58 (inactive).
With GCGCAGAUAUCCUGGUUUGTT against Dhx36 the z-score was 2.28 (active).
In the case of CGAGGAUUUCUAUCCUGACTT against Ascc1, the z-score is reported as -0.764 (inactive).
With CCAUCGUCCAAAGUACAUGTT against Rbp4 the z-score was -1.39 (inactive).
For GGCUCUCAAUUUUAUUUCUTT against Ncaph2, the z-score was 0.894 (inactive).
In the case of GGGAGGACAUCCAGACAAUTT against Fam13b, the z-score is reported as -0.305 (inactive).
With CCUGGAGAUCCCUCACUUUTT against Olfr1351 the z-score was 1.39 (inactive).
With GCAUAGAGGACUACAACGATT against Optc the z-score was 0.329 (inactive).
In the case of GGAUUUUAAACCUUAAGGUTT against Ssty1, the z-score is reported as 0.49 (inactive).
In the case of GGACUUAAAAGAGGAGAUCTT against 4933434E20Rik, the z-score is reported as 3.73 (active).
With GGGAUUUUGAGUUUGAUGCTT against Zc3h10 the z-score was -1.03 (inactive).
With GGUGAAGAUCUGAUAAGAATT against Epb41 the z-score was -1.44 (inactive).
In the case of GCCCACGUACAGAAAACAGTT against Aox2, the z-score is reported as -1.72 (inactive).
For GGUCCGAGAGACAUUGGCATT against Lmx1b, the z-score was -0.118 (inactive).
With CCACUUCCGAUGAGCCAGATT against Mrps10 the z-score was -3.31 (active).
In the case of CCAUGUAAGAUGUUAAGUATT against Abcb1a, the z-score is reported as -0.265 (inactive).
With CCUAUGCUAUGUAGUUUAATT against Adam21 the z-score was 5.58 (active).
In the case of GGGAUUCAUACUACUUAACTT against Olfr304, the z-score is reported as 1.32 (inactive).
With GGCUUCUGUUUUUAUUUGUTT against Zbtb7c the z-score was 1.07 (inactive).
With CCCUAAGAGUCACCAAAAUTT against Nos2 the z-score was -2.19 (active).
In the case of GGAAGAAUUUAAGAAGUUCTT against Pdia3, the z-score is reported as 1.24 (inactive).
With “GCCCAUGUUAGAGGUUUUGTT against Rsph3a” the z-score was 0.838 (inactive).
With GGGAGCAAAUGUAAUUUAUTT against Tbpl1 the z-score was 0.842 (inactive).
In the case of GGAGACAGAGAAGAUUUGUTT against Mia2, the z-score is reported as -0.21 (inactive).
With GGAGAAGGAGCUGGAAACGTT against Cttn the z-score was 0.645 (inactive).
In the case of GGAAGUACUCUGAAGAUUCTT against Kdm5b, the z-score is reported as -1.83 (inactive).
With CCUGGGUUGGAUAAAACUUTT against 6030458C11Rik the z-score was -0.0611 (inactive).
With GGUUCUAAUAAAAAUCGGUTT against Pcdhb1 the z-score was 0.659 (inactive).
In the case of GGUAGAGAACCAGAGGCAUTT against Ninj2, the z-score is reported as -0.164 (inactive).
With UGGUCGGCUAGAUGAUGGATT against Wdr34 the z-score was -0.7 (inactive).
With CCGGAUUCGAGAGGUGAUGTT against Lrrc52 the z-score was 0.0804 (inactive).
In the case of GGGUGUGAAAGUCAAUAAATT against 4930591A17Rik, the z-score is reported as 1.02 (inactive).
With GCUAAUAGCCUGCCUAAGGTT against Plekhj1 the z-score was 1.35 (inactive).
In the case of GGCUUCCUCAUCGAUAUAATT against Ccnh, the z-score is reported as 0.21 (inactive).
With CGUGAAAUAGAUGAUACCUTT against Cdc5l the z-score was 0.625 (inactive).
For CGACCUACUCUACAGCAAATT against Brinp3, the z-score was 2.6 (active).
In the case of GGGUCUCCAAUCCCUCAGUTT against Kir3dl2, the z-score is reported as 0.489 (inactive).
In the case of GGACAGACCACACUUCAUGTT against Foxp3, the z-score is reported as -0.494 (inactive).
In the case of GUCAUCACAAGUCAAGAAGTT against Prol1, the z-score is reported as -1.25 (inactive).
In the case of GGAGUUACCUUUCGAUAGGTT against Exoc5, the z-score is reported as 0.648 (inactive).
For CGAGUGUUGAAUAUUGUGATT against Gpr65, the z-score was 0.158 (inactive).
For GCCAGCUUUUAGUAUCAACTT against Sun1, the z-score was 2.4 (active).
For GGCCAUCUUGAAUUUUUUATT against 2410002F23Rik, the z-score was 0.0652 (inactive).
For GGUUCUUUCGAGAAUGGACTT against Nod1, the z-score was -0.145 (inactive).
For GCAAGUAGUUAGCUCAGGGTT against Gabpb1, the z-score was -0.752 (inactive).
For GCUUGUGCCAAGCAUUCUUTT against Rdh1, the z-score was 0.861 (inactive).
In the case of GCGGGUUAACUUGUUUGGUTT against Zcwpw1, the z-score is reported as 0.525 (inactive).
For “GGUUAAAAUGUUGAUUGCUTT against Ndrg4”, the z-score was -0.654 (inactive).
In the case of CCGGACCUCUGCGCAAUUUTT against Npb, the z-score is reported as 0.289 (inactive).
For CAAAAAUAUCUACAGAGUCTT against Olfr494, the z-score was 0.207 (inactive).
For CCAACCACAGGAUCAGAUGTT against Prrg4, the z-score was 0.556 (inactive).
In the case of GCCCUAAUCUAUGGGACAUTT against Tmem179, the z-score is reported as 3.06 (active).
With GCAAUUCAGCUUAUAAGCATT against Mterf2 the z-score was -2.79 (active).
With GGAAAUGCUUCUGAGCUAGTT against Desi2 the z-score was 1.71 (inactive).
In the case of GGAUCAUUGACAGUGAAUATT against Blk, the z-score is reported as -1.35 (inactive).
In the case of GCCUGAAAGGCCUCACAAATT against Eloa, the z-score is reported as -0.72 (inactive).
For GCAUGAUCGUGUUUGUUUATT against Srpk2, the z-score was 0.722 (inactive).
In the case of GCAACCUGUCCCUUCUUGATT against Olfr225, the z-score is reported as 1.53 (inactive).
In the case of GGCCACCAAGACCAAUGAUTT against Akap8, the z-score is reported as 0.154 (inactive).
With CCUAGACAUCAGUAAUGCGTT against Zbtb17 the z-score was -0.43 (inactive).
In the case of GCUGAAGGAUCCCAUUAGATT against Cbx2, the z-score is reported as -1.68 (inactive).
In the case of CCGUGUUAGAGUUUUCGACTT against Top3b, the z-score is reported as 1.2 (inactive).
In the case of CCACAUGCCAAAAUAAUACTT against Oxr1, the z-score is reported as -0.771 (inactive).
In the case of GCGCACAAGCCUUACUAAATT against Zfp560, the z-score is reported as 0.0854 (inactive).
In the case of GGUUUUUAACCAAACAUGATT against Actr3, the z-score is reported as -0.784 (inactive).
In the case of GGAUCAUAUAUGAAGCACATT against Mybl1, the z-score is reported as -2.16 (active).
In the case of CCUAAGGAGACACGAAGCCTT against Cfp, the z-score is reported as -0.119 (inactive).
With GGAGCUCGAAAAAUUUCAATT against Igfl3 the z-score was 2.13 (active).
For GGCCAUUAAUUACUACGAGTT against Ttc21a, the z-score was 0.368 (inactive).
In the case of GGCUGUGACUCUGGAUUUGTT against Bdh1, the z-score is reported as -0.985 (inactive).
For GGCCUCGUCAUUUUACAGGTT against Mcee, the z-score was 0.098 (inactive).
In the case of GGUAUGGAUCAAGGUUCUUTT against Gja6, the z-score is reported as 3.21 (active).
For GGCAUUGAGAAGUUUGAAGTT against Fmo9, the z-score was -1.07 (inactive).
With GGAAAGAUUGUUUGAAGGCTT against Cask the z-score was -0.252 (inactive).
With GGAUUAAUCAAACUGAGAGTT against Lrrtm2 the z-score was -1.24 (inactive).
With CCUUUUUCGAAAAAUCAGGTT against Lyst the z-score was -0.39 (inactive).
For GGAAGACUUUGAAUACCACTT against Slc4a2, the z-score was 0.457 (inactive).
With GGACGGAGGAUUCUGAAACTT against Prepl the z-score was 2.42 (active).
With GGAUGAGUAUGAGAGGAAUTT against Dcp1a the z-score was 2.51 (active).
With GCAAGUCCUAGUGUCCUGATT against N6amt1 the z-score was -0.213 (inactive).
In the case of GGGAAAAGCACGUUCUUGCTT against Arl10, the z-score is reported as 0.34 (inactive).
With GCUCUUGGGAUGGACGAUATT against Hmgcs1 the z-score was 4.73 (active).
With GGAUGGACCUUCAGAAAAGTT against Srrm4 the z-score was -1.63 (inactive).
With GGCAACUGGAGAUGUGUGUTT against Lpgat1 the z-score was -0.361 (inactive).
In the case of GGAGAUCAUGUCAAAAAAGTT against Ibtk, the z-score is reported as -0.848 (inactive).
For GGACAAUGCAGUGCUGAAATT against Car2, the z-score was 3.37 (active).
In the case of CGACAUCCCAAUAAACAAGTT against Lcn3, the z-score is reported as -1.1 (inactive).
In the case of GCACUUUAAGAGACAAUGUTT against Gpr63, the z-score is reported as 0.302 (inactive).
For GCCCAUAUCGGAGAAGAUUTT against Cap2, the z-score was -1.97 (inactive).
For GGUCCUGAAGAAGAUUGCATT against Hmox1, the z-score was -0.72 (inactive).
For GCUAGGUGGGCAACUGUAUTT against Lpar3, the z-score was 2.12 (active).
In the case of GGAAAGCUUUCUUCACCUGTT against Olfr206, the z-score is reported as -1.73 (inactive).
With CGCCGCACAGUUAAUGCUUTT against Mettl17 the z-score was 0.973 (inactive).
In the case of GGUGGUGUGUGAUGAGAAUTT against Pabpc6, the z-score is reported as 0.649 (inactive).
In the case of CGAAGUUCCUGGAAAAUAUTT against Tbc1d7, the z-score is reported as -0.924 (inactive).
With GGAGAAAGAGCAGAGUCUGTT against Cep250 the z-score was -2.04 (active).
In the case of CGUAAACAUUUCCUUCUACTT against Dmbt1, the z-score is reported as -0.718 (inactive).
For CCGAAUUCCAACCUAGAGCTT against Yipf5, the z-score was -1.38 (inactive).
With GAACAUGGAAAGCAGCAUUTT against Lce1m the z-score was -0.757 (inactive).
With GGCAGUUAUUCAGAAUUGATT against Nfu1 the z-score was -2.2 (active).
For GGAACAAAGAUUGAGAGAATT against Sltm, the z-score was -1.62 (inactive).
With CCAUGGCACAGACAGCUAUTT against Celf1 the z-score was -2.02 (active).
With CAACCGUUGUGGCCAUGACTT against Olfr59 the z-score was -0.332 (inactive).
In the case of GGUGGUGACCUUGGAUGUUTT against Gstp3, the z-score is reported as -0.00982 (inactive).
For GGUGACAAAGGUGUUAGAATT against Itpkc, the z-score was -0.252 (inactive).
For GGAACACUGUGAGAACAAGTT against Peak1, the z-score was 0.124 (inactive).
